Experimental data: PubChem BioAssay (NCATS)
Inconclusive results are not listed. Activity calls are given as the source filed them. Calls follow the shape of the dose curve; as a rule, active = well fitted curve in the direction sought with a large enough effect; inconclusive = small, poorly fitted or top-dose-only effect, or another doubt; inactive = no such curve, though single readings can be large; an effect the other way counts as inactive or inconclusive.

Tests used:
[1] = qHTS of pediatric cancer cell lines to identify multiple opportunities for drug repurposing: Confirmatory screen for NB1643 cells (AID 1347109); also: nearly all actives have a fitted effect of over 45% in size; also: potency is read from the fitted curve at half-maximal effect
Outline: (§1)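 Cells (500-1,000/well) rested 5 h, then received compounds for 48 h; metabolically active cells were measured by CellTiter-Glo luminescence. Final concentrations spanned up to 46 µM (MIPE, 11-point) or 0.59 nM-46 µM (NPC, 8-point) in primary screens, 11-point in follow-ups.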

[2] = qHTS of pediatric cancer cell lines to identify multiple opportunities for drug repurposing: Confirmatory screen for A673 cells (AID 1347110);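 also: cells exposed to compound for 48 h before the viability read; nearly all actives have a fitted effect of over 65% in size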; also: potency is read from the fitted curve at half-maximal effect
Outline: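 Cells plated at 500-1,000/well were treated five hours later with multi-point dilutions up to 46 µM final. After two days, CellTiter-Glo was added and luminescence read.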

[3] = qHTS of pediatric cancer cell lines to identify multiple opportunities for drug repurposing: Confirmatory screen for LAN-5 cells (AID 1347113); also: nearly all actives have a fitted effect of over 65% in size; also: potency is read from the fitted curve at half-maximal effect
Outline: as §1

[4] = qHTS of pediatric cancer cell lines to identify multiple opportunities for drug repurposing: Confirmatory screen for SJ-GBM2 cells (AID 1347116); also: nearly all actives have a fitted effect of over 60% in size; also: potency is read from the fitted curve at half-maximal effect
Outline: (§2)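 Viability measured as metabolically active cells via CellTiter-Glo luminescence following 48 hours of compound exposure, 11-point dilutions in confirmatory testing. 500-1,000 cells/well plated 5 hours before dosing; controls were DMSO and 2.3 µM bortezomib.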

[5] = qHTS of pediatric cancer cell lines to identify multiple opportunities for drug repurposing: Confirmatory screen for control Hh wild type fibroblast cells (AID 1347121); also: nearly all actives have a fitted effect of over 70% in size; also: potency is read from the fitted curve at half-maximal effect
Outline: as §1

[6] = qHTS of pediatric cancer cell lines to identify multiple opportunities for drug repurposing: Confirmatory screen for U-2 OS cells (AID 1347122); also: nearly all actives have a fitted effect of over 65% in size; also: potency is read from the fitted curve at half-maximal effect
Outline: as §1

[7] = qHTS of pediatric cancer cell lines to identify multiple opportunities for drug repurposing: Confirmatory screen for Rh18 cells (AID 1347125); also: nearly all actives have a fitted effect of over 55% in size; also: potency is read from the fitted curve at half-maximal effect
Outline: as §1

[8] = qHTS of pediatric cancer cell lines to identify multiple opportunities for drug repurposing: Confirmatory screen for Rh30 cells (AID 1347126); also: nearly all actives have a fitted effect of over 55% in size; also: potency is read from the fitted curve at half-maximal effect
Outline: as §1

[9] = qHTS of pediatric cancer cell lines to identify multiple opportunities for drug repurposing: Confirmatory screen for OHS-50 cells (AID 1347128);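 also: compound exposure lasted 48 h at 37 degrees C; nearly all actives have a fitted effect of over 55% in size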; also: potency is read from the fitted curve at half-maximal effect
Outline: as §1

[10] = qHTS of pediatric cancer cell lines to identify multiple opportunities for drug repurposing: Confirmatory screen for SK-N-SH cells (AID 1347129);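 also: cells exposed to compound for 48 h before viability read; nearly all actives have a fitted effect of over 60% in size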; also: potency is read from the fitted curve at half-maximal effect
Outline: as §1

[11] = qHTS of pediatric cancer cell lines to identify multiple opportunities for drug repurposing: Primary screen for Rh41 cells (AID 1347108);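 also: series mostly up to about 46 µM; luminescence drop marks cytotoxic hits; nearly all actives have a fitted effect of over 70% in size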
Outline: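 Cells plated at 500-1,000/well in growth medium, compounds added after 5 h. MIPE tested at 11 points (from 0.78 nM), NPC at 8 points (from 0.59 nM). CellTiter-Glo luminescence after 48 h; concentration-response curves from primary screen.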

[12] = target: N-terminal Xaa-Pro-Lys N-methyltransferase 1 (Homo sapiens) (UniProt Q9BV86); experiment: qHTS Assay for Inhibitors of N-terminal methyltransferase 1 (NTMT1): LOPAC validation of the NTMT1 SAHH-coupled ThioGlo3 Assay (AID 1347143);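 also: SAH from peptide methylation measured as thiol fluorescence via SAHH coupling and ThioGlo3; nearly all actives have a fitted effect of over 70% in size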
Outline: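 NTMT1 125nM + cpds (various conc.), 1 min RT; add SAM 100uM/SAHH 10uM/ThioGlo3 15uM (addition mix). SAHH-coupled thiol detection, Ex340/Em450, t0 and 30 min RT; signal normalized to background. LOPAC 1280-cpd pilot.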

[13] = qHTS of pediatric cancer cell lines to identify multiple opportunities for drug repurposing: Confirmatory screen for SK-N-MC cells (AID 1347111);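 also: cells exposed to compound for 48 h before the readout; nearly all actives have a fitted effect of over 70% in size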; also: potency is read from the fitted curve at half-maximal effect
Outline: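 Seed 500-1,000 cells/well; rest 5 h at 37 degrees C. Pin-transfer compounds, 11-point titration. Incubate 48 h. Add CellTiter-Glo, 15 min RT, read luminescence.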

[14] = qHTS of pediatric cancer cell lines to identify multiple opportunities for drug repurposing: Confirmatory screen for BT-12 cells (AID 1347112); also: potency is read from the fitted curve at half-maximal effect;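 also: viability read after 48 h of compound exposure; nearly all actives have a fitted effect of over 55% in size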
Outline: as §1

[15] = qHTS of pediatric cancer cell lines to identify multiple opportunities for drug repurposing: Confirmatory screen for TC32 cells (AID 1347118);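 also: cells exposed to compound for 48 h before the read; nearly all actives have a fitted effect of over 65% in size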; also: potency is read from the fitted curve at half-maximal effect
Outline: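 TC32 cells, 500-1,000/well in growth medium, compound-treated 48 h at 37 °C; viability from CellTiter-Glo luminescence. Primary screen: MIPE 11-point (0.78 nM–46 µM final), NPC 8-point (0.59 nM–46 µM final); confirmatory at 11-point dilutions.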

[16] = qHTS of pediatric cancer cell lines to identify multiple opportunities for drug repurposing: Confirmatory screen for Rh41 cells (AID 1347123);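 also: potency is read from the fitted curve at half-maximal effect; 48 h compound exposure; nearly all actives have a fitted effect of over 60% in size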
Outline: as §1

[17] = qHTS of pediatric cancer cell lines to identify multiple opportunities for drug repurposing: Confirmatory screen for BT-37 cells (AID 1347117); also: nearly all actives have a fitted effect of over 55% in size; also: potency is read from the fitted curve at half-maximal effect
Outline: as §1

[18] = qHTS of pediatric cancer cell lines to identify multiple opportunities for drug repurposing: Confirmatory screen for NB-EBc1 cells (AID 1347115);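 also: cells exposed to compound for 48 h before the viability read; nearly all actives have a fitted effect of over 45% in size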; also: potency is read from the fitted curve at half-maximal effect
Outline: as §1

[19] = qHTS of pediatric cancer cell lines to identify multiple opportunities for drug repurposing: Confirmatory screen for MG 63 (6-TG R) cells (AID 1347119); also: nearly all actives have a fitted effect of over 55% in size; also: potency is read from the fitted curve at half-maximal effect
Outline: as §1

[20] = qHTS of pediatric cancer cell lines to identify multiple opportunities for drug repurposing: Confirmatory screen for DAOY cells (AID 1347114)
Outline: as §2

Measured: Potency

Chain of N-terminal Xaa-Pro-Lys N-methyltransferase 1 (Homo sapiens) (Q9BV86 whole entry, looked up): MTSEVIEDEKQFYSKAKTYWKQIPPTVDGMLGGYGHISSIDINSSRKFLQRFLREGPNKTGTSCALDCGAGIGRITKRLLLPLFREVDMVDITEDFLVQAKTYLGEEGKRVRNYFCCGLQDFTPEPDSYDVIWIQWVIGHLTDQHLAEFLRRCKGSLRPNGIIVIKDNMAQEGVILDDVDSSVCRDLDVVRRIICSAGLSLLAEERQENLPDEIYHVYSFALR

O=C(Nc1cccc(Br)c1)c1cccc(S(=O)(=O)N2CCCCCC2)c1
inactive: [1] | [2] | [3] | [4] | [5] | [6] | [7] | [8] | [9] | [10]

O=C(NCCN1CCOCC1)c1ccc(Cl)cc1
inactive: [11] | [12]

NC(N)=Nc1nc(CSCC/C(N)=N/S(N)(=O)=O)cs1
inactive: [11] | [12]

O=C(O)c1ccc(-c2cc3cccnc3c(-c3ccc4nonc4c3)n2)cc1
inactive: [10]
active: [2] 0.928 µM | [13] 2.33 µM | [14] 4.14 µM | [15] 2.61 µM | [16] 7.37 µM | [9] 6.57 µM

Cc1cccc(C)c1OCC(C)N (stereo not drawn)
inactive: [11] | [12]

O=C1NC(=O)C(c2ccccc2)(c2ccccc2)N1
inactive: [11] | [12]

COc1ccc2c(Oc3ccc(NC(=O)c4c(C)n(CC(C)(C)O)n(-c5ccccc5)c4=O)cc3F)ccnc2c1
inactive: [1] | [14] | [3] | [17] | [5]
active: [2] 14.7 µM | [16] 23.3 µM

CC(=O)N[C@@H](CS)C(=O)O
inactive: [11] | [12]

COc1ccccc1N1CCN(CCCNc2cc(=O)n(C)c(=O)n2C)CC1
inactive: [11] | [12]

CCN1CCC[C@H]1CNC(=O)c1cc(S(N)(=O)=O)ccc1OC
inactive: [11] | [12]

CN(C)CCC(c1ccccc1)c1ccccn1 (stereo not drawn)
inactive: [11] | [12]

CC(=O)Oc1cc2c(s1)CCN(C(C(=O)C1CC1)c1ccccc1F)C2 (stereo not drawn)
active: [2] 1.04 µM | [4] 4.14 µM | [16] 14.7 µM | [8] 2.93 µM
not listed: [6] | [11] | [12] | [20]
inactive: all other assays above

COc1cc(N2CCC(N3CCN(C)CC3)CC2)ccc1Nc1ncc(Cl)c(Nc2ccccc2S(=O)(=O)C(C)C)n1
active: [1] 1.04 µM | [2] 3.29 µM | [13] 0.657 µM | [3] 185 nM | [20] 16.5 µM | [18] 14.7 µM | [4] 23.3 µM | [17] 14.7 µM | [15] 1.85 µM | [19] 827 nM | [5] 20.8 µM | [6] 465 nM | [16] 0.329 µM | [7] 3.29 µM | [8] 0.737 µM | [9] 2.33 µM | [10] 833 nM
